Source: PubChem BioAssay (NCATS)
Results filed as inconclusive are left out. Activity calls are given as the source filed them. Calls follow the shape of the dose curve; as a rule, active = well fitted inhibition curve with a large enough effect; inconclusive = small, poorly fitted or top-dose-only effect, or effect the other way; inactive = flat fitted curve, though single readings scatter.

molecular target: ATP-dependent 6-phosphofructokinase (Trypanosoma brucei brucei) (UniProt O15648); assay: qHTS Assay to Find Inhibitors of T. brucei phosphofructokinase: hit validation (AID 492961);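 also: luminescence reports ADP formed as PFK phosphorylates fructose-6-phosphate with ATP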; conditions: T. brucei PFK, ADP-Glo luminescence; series mostly up to 51.4 µM; activity change, negative = inhibition: at the top concentration
Sequence (O15648 whole entry, looked up): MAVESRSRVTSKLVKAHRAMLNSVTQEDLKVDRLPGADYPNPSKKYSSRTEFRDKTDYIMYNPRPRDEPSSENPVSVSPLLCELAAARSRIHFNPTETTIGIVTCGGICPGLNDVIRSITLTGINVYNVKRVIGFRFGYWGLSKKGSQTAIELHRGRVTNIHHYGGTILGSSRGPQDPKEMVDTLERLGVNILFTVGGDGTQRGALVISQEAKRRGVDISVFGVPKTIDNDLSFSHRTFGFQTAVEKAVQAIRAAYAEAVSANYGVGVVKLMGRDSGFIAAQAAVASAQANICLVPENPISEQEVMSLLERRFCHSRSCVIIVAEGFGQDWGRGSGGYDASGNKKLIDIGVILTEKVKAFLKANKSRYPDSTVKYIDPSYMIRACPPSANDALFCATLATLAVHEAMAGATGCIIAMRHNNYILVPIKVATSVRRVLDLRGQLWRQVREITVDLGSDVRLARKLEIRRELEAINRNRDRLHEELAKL
How it was run: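 Percent activity derived from corrected luminescence, normalized between 0x and 1x enzyme controls, then fitted to concentration-response curves. Conditions: 1.25 nM PFK, 0.1 mM ATP, 0.5 mM F6P, 45 min RT.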
% is scaled to controls: 0 for no effect and ±100 for the full control effect.

Row | Compound | activity change, negative = inhibition
1 | CC(C)(C)CC(C)(C)c1ccc(O)c(-n2nc3ccccc3n2)c1 | 6.93% (inactive)
2 | OC1C(O)C(O)C(O)C(O)C1O (stereo unspecified) | -0.435% (inactive)
3 | NS(=O)(=O)c1cc(C(=O)O)cc(N2CCCC2)c1Oc1ccccc1 | -2.38% [at 24.3 µM] (inactive)
4 | CCOC(=O)c1c(N)sc2c1CCN(Cc1ccccc1)C2 | -8.47% (inactive)
5 | Cc1cc(NS(=O)(=O)c2ccc(N)cc2)nc(C)n1 | 6.17% (inactive)
6 | CCC(C(=O)OCCOCCN(CC)CC)c1ccccc1 (stereo unspecified) | -10.8% (inactive)
7 | CCN(CC)CCNC(=O)COc1ccc(OC)cc1 | 1.63% (inactive)
8 | O=S(c1cc(Cl)cc(Cl)c1O)c1cc(Cl)cc(Cl)c1O | -13.7% (inactive)
9 | CCCCCN=C(N)N/N=C/c1c[nH]c2ccc(OC)cc12 | -1.02% (inactive)
10 | O=C(Nc1cccc(C2=NCCN2)c1)Nc1cccc(C2=NCCN2)c1 | -6.35% (inactive)
11 | O=C1C(O)=C(O)C(=O)C(O)=C1O | -11% (inactive)
12 | CN(CCCN1c2ccccc2CCc2ccccc21)CC(=O)c1ccc(Cl)cc1 | -9.54% (inactive)
13 | O=C(CCN1CCN2CCCC2C1)N1c2ccccc2Sc2ccc(Cl)cc21 (stereo unspecified) | 12.8% (inactive)
14 | COc1cc(O)c(C(=O)c2ccccc2)cc1S(=O)(=O)O | -7.68% (inactive)
15 | O=C(O)CCC(=O)Nc1ccc(S(=O)(=O)Nc2nccs2)cc1 | -1.57% [at 24.3 µM] (inactive)
16 | Cc1ccccc1OCC(O)CO (stereo unspecified) | -8.98% (inactive)
17 | COc1cc([C@H]2Oc3cc([C@H]4Oc5cc(O)cc(O)c5C(=O)[C@@H]4O)ccc3O[C@@H]2CO)ccc1O | 13.3% (inactive)
18 | c1ccc(CC2=NCCN2)cc1 | 12.6% [at 24.3 µM] (inactive)

Row | Compound | activity change, negative = inhibition
19 | O=C(Nc1ccc([N+](=O)[O-])cc1)Nc1ccc([N+](=O)[O-])cc1 | 3.67% (inactive)
20 | Cc1cc(-c2ccccc2)nnc1NCCN1CCOCC1 | -7.33% (inactive)
21 | Cc1cccc(C)c1NC(=O)CN1CCCC1 | -5.65% (inactive)
22 | C/C=C/c1ccc(O)c(OC)c1 | -2.1% (inactive)
23 | CCCCNC(=O)NS(=O)(=O)c1ccc(N)cc1 | -5.86% (inactive)
24 | CCCN(CCc1cccs1)[C@H]1CCc2c(O)cccc2C1 | 1.04% (inactive)
25 | Cc1ccc(S(=O)(=O)NC(=O)NC2CCCC2)cc1 | -1.58% (inactive)
26 | CN1CCN(C2=Nc3ccccc3Sc3ccc(Cl)cc32)CC1 | -1.63% (inactive)
27 | CN1CCN(CCC(=O)N2c3ccccc3Sc3ccc(C(F)(F)F)cc32)CC1 | -0.659% (inactive)
28 | CN(Cc1ccc(C(C)(C)C)cc1)Cc1cccc2ccccc12 | 11.6% (inactive)
29 | CCOc1ccccc1C(N)=O | -0.696% (inactive)
30 | Nc1nc(N)c(-c2ccccc2)s1 | -1.57% (inactive)
31 | CC1=C(C(=O)O)N2C(=O)[C@@H](NC(=O)[C@H](N)c3ccccc3)[C@H]2SC1 | 6.77% (inactive)
32 | COc1cc(C(=O)NCc2ccc(OCCN(C)C)cc2)cc(OC)c1OC | 10.6% [at 24.3 µM] (inactive)
33 | OCc1ccccn1 | 11.4% (inactive)
34 | CCCCCCCCCCCCCC[N+](C)(C)Cc1ccccc1 | 16.2% (inactive)
35 | CC1CCc2c(N3CCC(O)CC3)c(F)cc3c(=O)c(C(=O)O)cn1c23 (stereo unspecified) | -2.63% (inactive)
36 | CCCCC(CC)COC(=O)/C=C/c1ccc(OC)cc1 (stereo unspecified) | -5.2% (inactive)
